Experimental findings from PubChem BioAssay AID720647 (Broad Institute, 2013) are described below.

In all, about 380,000 compounds went through this assay and about 1,300 (0.34%) were called active. The list comes from a sample in which actives are over-represented; it also holds similar structures and randomly drawn compounds. A number with no mark means an inactive call.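 How the source made its calls: active means drop in luminescence signal, shown as inhibition above about 50% in the replicate tests (limit read from the data, passing the limit was not always enough); inconclusive means probably only some replicates passing the limit; inactive means the rest.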

The subject of the experiment is Drosophila bursicon receptor LGR2 (rickets). The experiment can be described thus: inhibitors of bursicon-induced LGR2 CRE-luciferase signal, primary screen, cell-based, HEK293, CRE-luciferase reporter, bursicon stimulation (AID 720647).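 Further: agonist challenge used bursicon conditioned medium at about half maximal strength.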 Particulars: bursicon-stimulated, 4 h, at 9.99 µM, stronger effect = higher value. On the technique in general: A reporter such as luciferase makes a cellular process visible.
Broadly, the inhibition is the drop in the measured response relative to a control, in per cent. On to `O=C(C[C@@H]1CC[C@H](NC(=O)C2CCOCC2)[C@@H](CO)O1)Nc1ccccc1`, for which the inhibition is -3.27%.

Regarding `CCc1nc2cccnc2n1-c1ccc(C(=O)O)cc1`, the inhibition was -11.5%.

For the molecule `C/C(=N/OC(=O)c1c(-c2c(F)cccc2Cl)noc1C)c1cnccn1`, the inhibition is 32.3%.

As to `O=C(Nc1ccccc1)N1CCCCN2[C@H](CO)[C@@H](c3ccc(-c4ccccc4F)cc3)[C@H]2C1`, the inhibition is 17.4%.

As to `O=C(C[C@H]1C[C@@H]2c3cc(NC(=O)CC4CC4)ccc3O[C@@H]2[C@H](CO)O1)NCc1cccnc1`, the inhibition is 2.45%.

For the molecule `COc1cccc(C(NC(C)=O)c2nc(-c3ccccc3OC)cs2)c1` (stereo not drawn), the inhibition was -5.66%.

Take `Cc1nc(-c2ccccc2)cn2c1nc1ccccc12`: the inhibition is 3%.

Turning to `C[C@H](NC(=O)C[C@@H]1CC[C@@H]2[C@H](COC[C@@H](O)CN2Cc2cc(F)ccc2F)O1)c1ccccc1`, the inhibition was 4.84%.

Consider `O=C(NCc1ccco1)/C(=C\c1cccc([N+](=O)[O-])c1)NC(=O)c1ccco1`, for which the inhibition is 21.6%.

Take `O=C(Nc1cccc(F)c1)N1CC(=O)N2[C@H](CO)[C@H](c3ccc(C#CC4CC4)cc3)[C@@H]2C1`: the inhibition is 8.66%.

In the case of `N#CCCN(C(=O)COC(=O)c1ccc2c(c1)OCCO2)c1ccccc1`, the inhibition was 4.75%.

As to `COc1cccc2cc(C(=O)NCc3ccc(C)cc3)c(=N)oc12`, the inhibition was -0.361%.

Regarding `CS(=O)(=O)N1[C@H](C#N)[C@H](c2ccc(C#CC3CCCC3)cc2)[C@H]1CO`, the inhibition was -37.6%.

Turning to `C[C@@H]1CCCCO[C@H](CN(C)S(=O)(=O)c2cn(C)cn2)[C@H](C)CN([C@H](C)CO)C(=O)c2cc(N(C)C)ccc2O1`, the inhibition is 10.5%.

In the case of `O=C(C1CCCCC1)N1[C@H](CO)[C@@H](c2ccccc2)C12CN(Cc1cccc(Cl)c1)C2`, the inhibition was 1.64%.

Regarding `CCn1cc(/C=C(\NC(=O)c2ccc(C)cc2)C(=O)NCCN2CCOCC2)c2ccccc21`, the inhibition was -9.89%.

Take `CCc1ccc2oc(-c3ccc(N)cc3)nc2c1`: the inhibition is 75.2% (active).

For the molecule `Cc1ccc(N/C=C/C(=O)c2ccccc2)cc1C`, the inhibition is 74.5% (active).

For the molecule `Cc1ccc(N2CCN(c3ccc([N+](=O)[O-])cn3)CC2)c(C)c1`, the inhibition was 4.63%.

`COc1ccc2c3c(n(C)c2c1)[C@H](CO)N(Cc1ccccc1)CC31CN(C(=O)c2ccccc2F)C1`: the inhibition was 13.5%.

With `Cc1cc(C)nc(NS(=O)(=O)c2ccc(N/C=C\C(=O)c3cccs3)cc2)n1`, the inhibition is 0.601%.

As to `COc1ccc(-c2ccc3c(c2)[C@@H]2[C@@H](CCN2S(=O)(=O)c2ccccc2F)[C@H](CO)N3)cc1`, the inhibition was -25.5%.

Consider `COCC(=O)Nc1ccc2c(c1)OC[C@H](C)N(C(=O)c1cnccn1)C[C@@H](C)[C@@H](OC)CN(C)C2=O`, for which the inhibition was 10.6%.

On to `CCOC(=O)C(=O)C1C(=O)Nc2ccccc21` (stereo not drawn), for which the inhibition is -14.6%.

In the case of `Cc1ccc2oc(=O)c3cnn(CC(=O)N(Cc4ccco4)C4CCCCC4)c3c2c1`, the inhibition was 64.3% (active).

For `CCCC(=O)N1CCC2(CC1)CN(C(=O)C1CCCCC1)[C@@H](CO)c1[nH]c3cc(OC)ccc3c12`, the inhibition is -2.6%.

`Cc1noc(C)c1S(=O)(=O)N(C)C[C@@H]1Oc2ccc(NC(=O)Cn3cnnn3)cc2CC(=O)N([C@@H](C)CO)C[C@H]1C`: the inhibition is 0.447%.

Consider `Cc1cccc(-n2ncc(Cl)c(Cl)c2=O)c1`, for which the inhibition is 103% (active).

Regarding `C[C@H](CO)N1C[C@H](C)[C@@H](CN(C)S(=O)(=O)c2ccc(F)cc2)OCCCC[C@H](C)Oc2ccc(NC(=O)CCCN(C)C)cc2C1=O`, the inhibition was -10.7%.

In the case of `CN1[C@H](C(=O)N2CCc3ccccc3C2)[C@@H](CO)[C@@H]2Cn3c(ccc(-c4cncnc4)c3=O)[C@@H]21`, the inhibition is 1.15%.

On to `C[C@H](CO)N1C[C@H](C)[C@H](CN(C)C(=O)Nc2ccc(F)cc2)Oc2ccc(NC(=O)Cc3cn(C)c4ccccc34)cc2CC1=O`, for which the inhibition was 10.8%.

Turning to `C(=N\Nc1ccc2ccccc2n1)/c1ccc2c(c1)OCO2`, the inhibition was 80.4% (active).

As to `Nc1nc2c(Br)ccc(Br)c2cc1C(=O)NCCc1ccccc1`, the inhibition was -7.19%.

For the molecule `C[C@H]1CN([C@@H](C)CO)C(=O)c2cc(NC(=O)Cn3cnnn3)ccc2O[C@H]1CN(C)C(=O)NC1CCCCC1`, the inhibition is -0.859%.

For `CC(C)NC(=O)N(C)C[C@H]1OCCCC[C@H](C)Oc2ccc(NC(=O)CCC(F)(F)F)cc2C(=O)N([C@H](C)CO)C[C@H]1C`, the inhibition was 1.7%.

For the molecule `O=C(Cc1cccnc1)N1CC(=O)N2[C@H](CO)[C@H](c3ccc(C#CC4CCCC4)cc3)[C@@H]2C1`, the inhibition was -25.4%.

`CCN(CC)C(=O)Cn1cc(S(=O)(=O)CC(=O)NCc2ccc3c(c2)OCO3)c2ccccc21`: the inhibition was -11.7%.

With `O=c1c2c(nc3cc(-c4cccc(Cl)c4)[nH]n13)CCCC2`, the inhibition is 53.6% (active).

Consider `C[C@@H]1CN([C@H](C)CO)C(=O)c2cc(NC(=O)CCCCCC(=O)Nc3ccccc3N)ccc2O[C@H]1CN(C)Cc1ccncc1`, for which the inhibition was -8.39%.

For `O=C1CN(Cc2ccccc2)C[C@H]2[C@H](c3ccc(-c4ccccc4)cc3)[C@@H](CO)N12`, the inhibition was -6.09%.

Turning to `COc1ccc(-c2ccc(C3[C@@H]4CN(S(=O)(=O)c5cn(C)cn5)C[C@H]3N4)cc2)cc1` (stereo partly drawn), the inhibition was -3.69%.

Consider `COc1ccccc1Cc1c(-c2ccc(F)cc2)nc2ccc(C)cn12`, for which the inhibition is -38.1%.

Turning to `Cc1ccc(-c2cn3cc([N+](=O)[O-])ccc3n2)cc1`, the inhibition was 67.1% (active).

Consider `CCCC#Cc1cnc2c(c1)C(=O)N([C@H](C)CO)C[C@H](C)[C@@H](CN(C)S(=O)(=O)c1ccccc1)O2`, for which the inhibition was -10.8%.

Consider `O=C(C[C@H]1C=C[C@@H](NC(=O)Nc2cc(F)ccc2F)[C@H](CO)O1)NCCCN1CCOCC1`, for which the inhibition was -7.04%.

In the case of `COc1ccc(S(=O)(=O)N(C)C[C@@H]2Oc3c(NS(=O)(=O)c4ccccc4)cccc3C(=O)N([C@@H](C)CO)C[C@@H]2C)cc1`, the inhibition is -7.82%.

As for `COc1cc(SC)ccc1C(=O)Nc1nc(C)cs1`, the inhibition was 102% (active).

In the case of `CCOc1ccc(NC(=O)N2CCN(CC)CC2)cc1`, the inhibition was -10.6%.
